Calls of active or inactive are those of the source. Unless noted, no rule for the calls is given here.
What was measured:
[1] = system: XIP peptide (Xip251-270) binding; assay: small-molecule binders of XIP peptide, primary screen, biochemical, small-molecule microarray, fluorescence 635/667 nm, 0.1 µg/mL protein (AID 1182); details: fluorescent protein binding, 635 nm, higher = more signal, called active from +8 up or from −8 down
XIP peptide (Xip251-270) = assay: small-molecule binders of XIP peptide, primary screen, biochemical, small-molecule microarray, fluorescence 635/667 nm, 0.5 µg/mL protein (AID 1183); details: small-molecule microarray binding, fluorescence 635 nm; higher = more signal
[2] = Plasmodium falciparum growth inhibition, primary screen, strain 3D7, DAPI fluorescence, 100 nL (AID 1184);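 also: parasites grown inside human red blood cells in medium with human serum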; details: P. falciparum 3D7 growth, 3 d, higher = more signal
[3] = molecular target: Homeobox protein Hox-A13 (Mus musculus) (UniProt Q62424); assay: inhibitors of HoxA13-DNA binding, primary screen, biochemical, fluorescence polarization, labeled oligonucleotide (AID 1185); details: 15 min, higher = more signal, called active from +8 up or from −8 down
[4] = inhibitors of hydroxyurea-induced Chk1 phosphorylation, primary screen, imaging, HeLa, phospho-Chk1 antibody, percent positive cells (AID 1186); details: hydroxyurea-induced phospho-Chk1 immunofluorescence imaging, higher = more signal
[5] = inhibitors of hydroxyurea-induced Chk1 phosphorylation, primary screen, imaging, HeLa, phospho-Chk1 nuclear intensity (AID 1187); details: hydroxyurea-induced phospho-Chk1 immunofluorescence imaging, higher = more signal

Homeobox protein Hox-A13 (Mus musculus), sequence (Q62424 whole entry, looked up): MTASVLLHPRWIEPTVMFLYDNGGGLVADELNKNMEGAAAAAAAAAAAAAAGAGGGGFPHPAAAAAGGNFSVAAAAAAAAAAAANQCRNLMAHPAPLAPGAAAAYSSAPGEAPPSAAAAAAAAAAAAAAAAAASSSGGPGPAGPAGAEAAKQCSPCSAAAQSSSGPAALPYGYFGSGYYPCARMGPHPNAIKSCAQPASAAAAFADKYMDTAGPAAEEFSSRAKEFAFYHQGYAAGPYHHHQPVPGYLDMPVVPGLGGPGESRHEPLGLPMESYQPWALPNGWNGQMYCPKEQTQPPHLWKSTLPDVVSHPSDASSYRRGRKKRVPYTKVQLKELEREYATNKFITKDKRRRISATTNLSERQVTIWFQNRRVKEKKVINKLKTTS

Structure (SMILES) | composite z-score [1] | composite z-score (XIP peptide (Xip251-270)) | z-score [2] | z-score [3] | z-score [4] | z-score [5]
COCCOC(=O)N1C(=O)[C@@]2(c3cc(C#Cc4ccc(OC)cc4)ccc31)[C@H](C(=O)N1CCN(c3ncccn3)CC1)[C@H]1C(=O)O[C@H](c3ccccc3)[C@H](c3ccccc3)N1[C@@H]2c1ccccc1OCCO | -0.148 (inactive) | 0.561 | -1.51 | -0.114 (inactive) | -0.019 (inactive) | -0.0377 (inactive)
COCCCNC(=O)[C@]1(Cc2ccccc2N=[N+]=[N-])N=C(c2ccc(OCCCO)cc2)O[C@@H]1c1ccccc1N=[N+]=[N-] | -0.207 (inactive) | 0.538 | -2.11 | -1.51 (inactive) | -0.553 (inactive) | -0.627 (inactive)
CN(C)CCCN1C(=O)[C@@]2(c3ccc([N+](=O)[O-])cc3)CC(=O)N(CC34CC5CC(CC(C5)C3)C4)[C@@H]2c2ccc(CO)cc21 | -0.0347 (inactive) | 0.35 | -0.428 | -2.47 (inactive) | -0.411 (inactive) | -0.112 (inactive)
O=C1NC(=O)C2C1C=CC(C(O)c1ccc3c(c1)OCO3)N2Nc1ccccn1 (stereo unspecified) | 0.307 (inactive) | 0.247 | 0.453 | -1.69 (inactive) | 0.095 (inactive) | 0.14 (inactive)
C=CC[C@@]1(C(=O)N2CCCCC2)N=C(c2ccc(OCCCO)cc2)O[C@@H]1c1ccccc1 | 0.0703 (inactive) | 0.735 | -2.09 | -5.99 (inactive) | -0.377 (inactive) | -0.146 (inactive)
C=CCN1C(=O)[C@@]2(O[C@@H](CCO)[C@H]([Si](C)(C)c3ccc(OC)cc3)[C@H]2C)c2cc(N3C(=O)c4ccccc4Oc4ccccc43)ccc21 | 0.227 (inactive) | 0.536 | -2.52 | -4.25 (inactive) | -0.948 (inactive) | -0.004 (inactive)
CCCCC(=C=CC[C@@H](O)c1ccc(OCCO)cc1)C[C@@H](O)COCc1ccccc1 | 0.117 (inactive) | 0.408 | -2.73 | -4.47 (inactive) | -0.263 (inactive) | 0.737 (inactive)
CN1C2C=C(CCCO)C(C3C(=O)N(C(N)=O)C(=O)C32)C1c1cccs1 (stereo unspecified) | 0.0931 (inactive) | -0.301 | -0.29 | -8.5 (active) | -0.443 (inactive) | 0.133 (inactive)
COc1ccc([Si](C)(C)[C@H]2[C@H](CCn3cc([C@H](O)c4ccccc4)nn3)O[C@@]3(C(=O)N(Cc4cccc(N5C(=O)c6cccc7cccc5c67)c4)c4ccccc43)[C@@H]2C)cc1 | 0.75 (inactive) | 0.141 | -0.989 | -2.01 (inactive) | 0.169 (inactive) | -0.656 (inactive)
CCOc1cc(C(O)C2C=CC3C(=O)N(C)C(=O)C3N2N2CCCCC2)ccc1O (stereo unspecified) | 0.169 (inactive) | 0.333 | -0.144 | -5.25 (inactive) | -0.595 (inactive) | -0.839 (inactive)
O=C1NC(=O)C2C1C=CC(C(O)c1c(F)cccc1Cl)N2Nc1ccccn1 (stereo unspecified) | 0.49 (inactive) | 0.833 | -0.362 | -2.19 (inactive) | 0.578 (inactive) | 0.135 (inactive)
CC(C)(C)OC(=O)CC[C@]1(C(=O)N2CCOCC2)N=C(c2ccc(OCCCO)cc2)O[C@H]1c1ccccc1 | -0.0263 (inactive) | 0.689 | -0.29 | -5.96 (inactive) | -0.443 (inactive) | -0.494 (inactive)
C=C(CCCC)C(=O)CC[C@@H](OC(=O)c1ccccc1-c1ccccc1C(=O)O)c1cccc(OCCO)c1 | 1.03 (inactive) | 0.204 | -2.46 | -5.72 (inactive) | 0.456 (inactive) | 0.408 (inactive)
COc1ccc(NC(=O)O[C@H]2[C@H](OC(=O)Nc3ccc4c(c3)OCO4)[C@@H](OC(=O)Nc3ccc4c(c3)OCO4)[C@@H](OC)O[C@@H]2CO)cc1 | 1.61 (inactive) | 0.877 | -2.04 | -6.9 (inactive) | -0.0538 (inactive) | 0.419 (inactive)
CC(C)OC(=O)CC(=O)CC(O)c1cccc(C#N)c1 (stereo unspecified) | 0.768 (inactive) | 0.778 | 0.612 | -0.542 (inactive) | -0.467 (inactive) | -0.295 (inactive)
O=C1NC(=O)C2C1C=CC(C(O)c1ccc(Br)cc1)N2Nc1ccccn1 (stereo unspecified) | 0.623 (inactive) | 0.883 | 0.284 | -0.555 (inactive) | 0.48 (inactive) | 0.784 (inactive)
COCCOC(=O)N1C(=O)[C@@]2(c3cc(C#CCNC(N)=O)ccc31)[C@H](C(=O)N1CCCCCCC1)[C@H]1C(=O)O[C@H](c3ccccc3)[C@H](c3ccccc3)N1[C@@H]2c1ccc(O)cc1 | 0.328 (inactive) | 0.46 | 0.178 | 0.172 (inactive) | 0.0004 (inactive) | 0.132 (inactive)
CC(C)(C)OC(=O)CC[C@]1(C(=O)O)N=C(c2ccc(OCCCO)cc2)O[C@H]1c1ccccc1 | -0.0164 (inactive) | 0.543 | -1.62 | -3.48 (inactive) | -0.388 (inactive) | -0.243 (inactive)
Cc1ccc(S[C@]2(C(=O)NCC(C)C)CC(=O)N(Cc3ccccc3Cl)[C@@H]2c2ccc(CO)cc2I)cc1 | 2.28 (inactive) | 0.157 | -0.548 | -2.97 (inactive) | -0.346 (inactive) | -0.237 (inactive)
CC(C)N1CC=CC23O[C@@H]4C=CCCOC(=O)C4[C@H]2C(=O)N(CCO)[C@@H]3C1=O (stereo partly specified) | -0.3 (inactive) | 0.172 | -0.434 | -4.46 (inactive) | -0.494 (inactive) | -0.578 (inactive)
NC(N)=NCc1cn(CCc2c[nH]c3ccccc23)nn1 | 1.35 (inactive) | 0.937 | 0.743 | -2.09 (inactive) | 0.568 (inactive) | -0.248 (inactive)
C=CCN1C(=O)[C@@]2(CCC(=O)OC(C)(C)C)N=C(c3ccc(OCCCO)cc3)O[C@H]2c2ccccc21 | 0.841 (inactive) | 0.473 | -1.95 | -0.861 (inactive) | -0.239 (inactive) | -0.351 (inactive)
CCCCN1CC=CC23O[C@@H]4/C=C\CCC(C)OC(=O)C4[C@H]2C(=O)N(CCCCCCO)[C@@H]3C1=O (stereo partly specified) | 0.879 (inactive) | 0.0096 | 0.11 | -4.7 (inactive) | -0.494 (inactive) | 0.339 (inactive)
COc1cc2c(cc1OC)CN(C(=O)[C@@H]1[C@H]3C(=O)O[C@H](c4ccccc4)[C@H](c4ccccc4)N3[C@H](c3ccccc3OCCO)[C@@]13C(=O)Nc1ccc(C#CC4(O)CCCCCC4)cc13)CC2 | 0.863 (inactive) | 0.822 | -1.67 | 2.22 (inactive) | -0.517 (inactive) | -0.522 (inactive)
COCC(=C=CC[C@H](O)c1ccc(OCCO)cc1)C[C@H](O)COCc1ccccc1 | -0.0114 (inactive) | 0.698 | -2.74 | -5.25 (inactive) | -0.364 (inactive) | 0.19 (inactive)
C=CCN1C(=O)[C@]2(CC=C)N=C(c3ccc(OCCCO)cc3)O[C@@H]2c2ccccc21 | 0.935 (inactive) | 0.707 | -1.96 | -0.0163 (inactive) | -0.0194 (inactive) | 0.169 (inactive)
